esBAF inh – inhibitors of esBAF chromatin remodeling in mouse ES cells; 350,000 tested, 2% active; reporter increase, % at 12.5 µM; Bmi1-luciferase knock-in reporter, 24 h; 100% = twice the neutral-well signal; in the data active means activation above about 40%; inconclusive means no clear call, values can overlap the other calls;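 further: 0% = median of the plate's neutral control wells and 100% = double that signal; a rise in the Bmi1 reporter signal indicates esBAF inhibition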
FXN GAA850 act – frataxin GAA850 promoter activation | HEK293 lucGAA850 FXN promoter luciferase reporter, 24 h; percent of 10 µM SAHA response | activation, % at 6 µM | 360,000 tested, 0.56% active;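 active means activation above the average of all compounds screened plus 3 SD, cutoff fixed separately per campaign, cut at about 7.5% in these data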;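 further: 0% = DMSO wells and 100% = 10 µM SAHA wells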
Statin myotox sup – protects C2C12 myotubes from simvastatin toxicity | ATP luminescence, 48 h; scaled: DMSO 0, geranylgeraniol control 100 | 330,000 tested, 0.78% active | rescue of ATP level, % at 7.49 µM;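 active means mean ATP rescue above about 67%, or every replicate alone reaching that limit, limit read from the data, passing the limit was not always enough; inconclusive means no clear call, values can overlap the other calls; inactive means mean under the limit and some replicate under it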;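 further: myotubes were challenged with 10 µM simvastatin during compound exposure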
MITF act – activators of MITF-driven TRPM1 promoter activity in SK-MEL-5 cells; SK-MEL-5 TRPM1-promoter luciferase, 24 h; % of positive control, neutral wells = 0; activation, % at 12.5 µM; 300,000 tested, 0.75% active;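 active means mean activation of at least 80% with every replicate also reaching 80%; inconclusive means mean reaches 80% but some replicate falls short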;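 further: 0% = neutral control wells and 100% = parthenolide positive control wells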
Wnt act – activators of Wnt/beta-catenin signaling; 300,000 tested, 1.2% active; activation, % at 9.35 µM; Wnt/beta-catenin reporter cell assay, activator, plate reader; in the data active means activation above about 30%, passing the limit was not always enough; inconclusive means no clear call, values can overlap the other calls;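 further: 0% = neutral control wells and 100% = positive control wells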
Numbers without * were called inactive; ? = inconclusive; . = not tested or not shown. Most compounds without a hit are left out; they make up all but 3.3% or so of the library.

SMILES	esBAF inh	FXN GAA850 act	Statin myotox sup	MITF act	Wnt act
Cc1ccc(N2C(=O)SC(N(CC(=O)O)c3cccc(C)c3)C2=O)cc1 (configuration not stated)	34.6	5.1	41.0	4.6	41.2*
CCc1ccc(C(O)c2ncc(-c3cccc(F)c3)[nH]2)cc1 (configuration not stated)	87.0*	1.6	-3.3	.	-2.2
c1cc(-c2ccc(N3CCOCC3)cc2)n2ccnc2c1	57.1*	4.3	0.0	.	26.3
CNC(=O)C[C@@H]1CC[C@@H]2[C@H](COC[C@H](O)CN2Cc2ccncc2)O1	-0.9	.	-11.1	.	.
COc1ccc(-c2ccc(SCC(=O)NC3CCCCC3)nn2)cc1	15.9	4.5	21.3	35.0	19.7
Cc1cc(C)n(-c2nnc(NC34CC5CC(CC(C5)C3)C4)nn2)n1	57.6*	6.9	9.0	138.4*	.
O=C(Cn1c(=O)n(CC2CCCO2)c(=O)c2ccccc21)c1ccc(Cl)c(Cl)c1 (configuration not stated)	-0.4	0.9	80.2*	-6.6	.
O=C(N/N=C/c1c[nH]c2ccccc12)c1ccccc1	30.2	4.7	-5.1	.	5.7
O=C(Nc1nccs1)c1ccc(COc2ccccc2)o1	51.5*	5.9	7.8	.	-0.3
C(=N\Nc1nc2ccccc2[nH]1)/c1cccc2cccnc12	.	-10.1	.	.	37.3*
CC(C)(C)C(=O)Nc1nc2c(s1)CN(Cc1ccccc1)CC2	.	4.8	.	72.1	-2.4
Cc1nn(-c2ccc(N3CCCCC3)nn2)c(C)c1CCC(=O)Nc1ccc(F)c(F)c1	55.0*	4.7	9.5	59.6	13.9
CCCC(=O)Nc1ccc2c(c1)C(=O)N(C)C[C@H](OC)[C@@H](C)CN(CC1CCCC1)[C@@H](C)CO2	3.1	.	-2.0	.	.
O=c1c2ccccc2nnn1COc1cccc(Cl)c1	59.5*	2.3	-6.8	43.9	7.3
O=C(Nc1ccccc1)Nc1cccc(Cl)c1Cl	59.7*	4.4	-6.2	8.8	.
COc1ccc(CNC(=O)C(c2ccncc2)N(C(=O)Cc2cccs2)c2ccc(C)cc2)cc1 (configuration not stated)	129.8*	0.0	-23.9	1.3	.
O=C(Nc1cccc(Cl)c1)c1ccc2sc([C@H]3C[C@H](O)[C@@H](CO)O3)nc2c1	66.5*	3.3	-22.2	.	-0.7
CCN(CC)C(=O)c1cc2sc3ccccc3c2s1	80.4*	7.2	-45.2	97.8*	.
C[C@@H]1CN([C@H](C)CO)C(=O)c2cccc(NC(=O)Nc3ccccc3)c2O[C@@H]1CN(C)Cc1ccccc1	0.9	.	-14.5	.	.
O=c1[nH]c2ccc(Br)cc2o1	4.5	0.7	-3.7	-8.7	1.3
COCC1CCN(C(=O)c2cc(COc3ccc4c(c3)CCCC4)on2)C1 (configuration not stated)	.	1.7	.	0.7	-0.7
CCOc1cc(CNn2nnnc2N)ccc1OCC(=O)NC(C)(C)C	6.0	2.4	83.0*	-14.3	-0.7
CCS(=O)(=O)N[C@H]1CC[C@@H](CC(=O)NCc2ccc(F)cc2)O[C@@H]1CO	2.5	.	4.8	.	.
CC(C)C#Cc1ccc2c(c1)O[C@@H](CN(C)Cc1ccncc1)[C@H](C)CN([C@@H](C)CO)S2(=O)=O	6.8	.	-98.4	.	.
Cc1cc(C)nc(N2CCCC(C(=O)NCc3cccs3)C2)n1 (configuration not stated)	-9.2	-1.4	126.8*	2.5	-3.4
SMILES	esBAF inh	FXN GAA850 act	Statin myotox sup	MITF act	Wnt act
CC(C)C(=O)Nc1ccc2nn(-c3ccc(F)cc3)nc2c1	2.4	3.4	0.8	.	.
O=C(Nc1ccsc1C(=O)O)c1ccc(Cl)cc1	60.6*	4.0	-3.5	14.6	15.4
COCC(=O)N(C)C[C@@H]1Oc2ncc(-c3cccc(OC)c3)cc2C(=O)N([C@@H](C)CO)C[C@@H]1C	-5.3	.	42.9	.	.
COc1ccc(C(=O)CSc2nccn2C)cc1	42.2*	4.5	6.0	79.0	16.7
CO[C@@H]1CN(C)C(=O)c2ccc(NC(=O)c3cccc(Oc4ccccc4)c3)cc2OC[C@H](C)NC[C@H]1C	-9.6	.	-183.6	.	.
O=C(N/N=C/C(Cl)=C/c1ccccc1)c1ccncc1	.	1.2	.	-5.5	3.6
CO[C@H]1CN(C)C(=O)c2ccc(NC(=O)NC(C)C)cc2OC[C@H](C)N(Cc2cncnc2)C[C@H]1C	-1.8	.	7.3	.	.
CC(C)CC(=O)Nc1ccc2nn(-c3ccccc3)nc2c1	.	2.3	.	99.5*	?
COc1cccc(CC(NC(C)=O)C(=O)NC2CCN(c3nc(C)cc(C)c3C#N)CC2)c1 (configuration not stated)	-0.3	-1.3	117.8*	-11.6	3.3
O=C(Nc1ccccc1)c1cc2ccc3ccccc3c2s1	79.1*	1.9	-18.8	42.1	65.7*
CC(=O)NCCC1CCCCN1C(=O)c1cc(COc2cc(C)ccc2C)on1 (configuration not stated)	66.3*	6.6	4.8	?	22.1
Cc1nc2cc(-c3cccc(F)c3)nn2c(N2CCN(C(=O)c3ccco3)CC2)c1C	42.8*	3.9	-6.5	25.0	.
Cc1ccc(-n2c(CSc3nc(C)cc(C)n3)n[nH]c2=S)cc1	.	4.3	.	1.9	-0.1
CC=Cc1ccc2n(c1=O)C[C@@H]1[C@@H](CO)[C@H](C(=O)NCc3ccccc3)[C@H]2N1C (mixture of isomers)	1.1	.	-1.4	.	.
CCOc1ccc(C(=O)Nc2ccc3c(c2)OCCO3)cc1OC	67.0*	3.1	-27.8	33.9	-0.6
C[C@H](CO)N1C[C@H](C)[C@H](CN(C)S(=O)(=O)c2ccc(Cl)cc2)Oc2ccc(NC(=O)NC3CCCCC3)cc2CC1=O	2.9	.	-146.6	.	.
COc1cccc(S(=O)(=O)N[C@H]2C=C[C@@H](CC(=O)NCc3ccccc3)O[C@H]2CO)c1	3.3	.	3.0	.	.
CC(/C=N/NC(=O)c1cccs1)=C\c1ccccc1	38.4	4.5	-0.7	98.5*	9.8
COc1cc(/C=C/C(=O)NC(=O)c2ccccc2O)ccc1O	?	1.6	-1.7	83.6*	19.1
CN1C(=O)c2cc(NC(=O)C3CCOCC3)ccc2OC[C@@H]2O[C@H](CC(=O)O)CC[C@@H]21	-6.2	.	-7.0	.	.
O=C(NCCNc1ccccc1[N+](=O)[O-])c1cc(F)c(F)cc1Cl	36.1	4.2	-3.9	.	3.1
Cn1c(SCc2ccccc2F)nc2cccnc21	43.3*	3.6	.	.	.
Cc1cc(C(=O)Nc2cc(C(C)(C)C)on2)c(C)o1	63.4*	4.8	-8.1	89.2*	42.2*
C[C@@H]1CCCCO[C@@H](CN(C)C(=O)Cc2ccccc2)[C@@H](C)CN([C@@H](C)CO)C(=O)c2cc(NS(=O)(=O)c3cccs3)ccc2O1	5.7	.	.	.	.
CNC(=O)c1cc2c(s1)CCCCCC2	-2.6	1.7	-16.1	8.4	.
O=C(N/N=C/c1c[nH]c2ccccc12)c1cccs1	.	2.0	.	.	42.6*
C[C@@H]1CCCCO[C@H](CN(C)C)[C@@H](C)CN([C@@H](C)CO)C(=O)c2cc(NS(=O)(=O)c3cccs3)ccc2O1	0.8	.	.	.	.

Screens (PubChem)
